# Measured values from the supplement of paper PMC11006884.
# Targets with a hit are over-represented here; the source holds about 6,500 in all. About 2% of all pairs of compound and target were hits. A number with no mark means an inactive call.
# Compound: COC(=O)C#Cc1ccccc1 [methyl 3-phenylpropiolate]
# Assay: log2 ratio of iodoacetamide-alkyne labeling of the cysteine site, DMSO over compound (competition); higher = stronger covalent engagement of the cysteine by the compound, active = 1 or more
# Conditions: 500 µM; treatment time 1 h; system: HEK293T cell lysate
# Outline: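 Reporter intensities give each cysteine's log2 competition ratio as the mean of control channels over the mean of compound channels. The samples were HEK293T lysate (2 mg/mL) given vehicle or electrophile (500 µM, 1 h, ambient temperature), then iodoacetamide alkyne (1 h), followed by click coupling to sCIP-TMT reagents, pooling, trypsin digestion overnight at 37 °C, streptavidin enrichment, acid elution, Orbitrap Eclipse LC-MS/MS with FAIMS and FragPipe quantification. Duplicate channels and three replicates were run, and cysteines quantified in only one replicate were discarded.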
# Chain of UniProt P09874 (P09874 whole entry, looked up): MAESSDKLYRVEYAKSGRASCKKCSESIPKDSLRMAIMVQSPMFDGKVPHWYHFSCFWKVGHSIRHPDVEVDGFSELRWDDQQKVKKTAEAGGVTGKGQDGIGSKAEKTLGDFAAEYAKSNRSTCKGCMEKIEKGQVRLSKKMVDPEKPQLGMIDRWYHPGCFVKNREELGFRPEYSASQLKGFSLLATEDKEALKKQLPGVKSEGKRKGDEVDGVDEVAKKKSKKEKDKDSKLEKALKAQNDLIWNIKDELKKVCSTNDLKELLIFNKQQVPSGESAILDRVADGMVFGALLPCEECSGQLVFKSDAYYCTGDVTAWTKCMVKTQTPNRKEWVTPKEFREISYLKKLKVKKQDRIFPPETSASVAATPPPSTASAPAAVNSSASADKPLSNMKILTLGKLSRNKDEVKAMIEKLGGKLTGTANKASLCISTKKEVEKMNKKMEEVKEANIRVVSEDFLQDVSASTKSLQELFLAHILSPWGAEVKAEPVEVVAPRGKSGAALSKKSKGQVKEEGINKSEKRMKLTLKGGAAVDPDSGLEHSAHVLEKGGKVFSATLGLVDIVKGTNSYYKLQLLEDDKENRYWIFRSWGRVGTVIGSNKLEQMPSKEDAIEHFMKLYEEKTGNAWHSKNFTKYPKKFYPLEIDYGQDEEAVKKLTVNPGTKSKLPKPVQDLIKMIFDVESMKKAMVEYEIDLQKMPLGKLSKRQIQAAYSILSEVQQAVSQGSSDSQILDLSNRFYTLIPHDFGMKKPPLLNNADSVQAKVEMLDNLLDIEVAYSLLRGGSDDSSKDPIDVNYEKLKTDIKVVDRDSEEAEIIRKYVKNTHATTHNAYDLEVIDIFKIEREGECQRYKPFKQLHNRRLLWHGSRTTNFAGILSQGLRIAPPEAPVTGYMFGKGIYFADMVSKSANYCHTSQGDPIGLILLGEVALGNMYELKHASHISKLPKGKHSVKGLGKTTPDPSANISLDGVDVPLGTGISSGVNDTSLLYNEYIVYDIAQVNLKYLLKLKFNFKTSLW
# Chain of UniProt P49589 (P49589 whole entry): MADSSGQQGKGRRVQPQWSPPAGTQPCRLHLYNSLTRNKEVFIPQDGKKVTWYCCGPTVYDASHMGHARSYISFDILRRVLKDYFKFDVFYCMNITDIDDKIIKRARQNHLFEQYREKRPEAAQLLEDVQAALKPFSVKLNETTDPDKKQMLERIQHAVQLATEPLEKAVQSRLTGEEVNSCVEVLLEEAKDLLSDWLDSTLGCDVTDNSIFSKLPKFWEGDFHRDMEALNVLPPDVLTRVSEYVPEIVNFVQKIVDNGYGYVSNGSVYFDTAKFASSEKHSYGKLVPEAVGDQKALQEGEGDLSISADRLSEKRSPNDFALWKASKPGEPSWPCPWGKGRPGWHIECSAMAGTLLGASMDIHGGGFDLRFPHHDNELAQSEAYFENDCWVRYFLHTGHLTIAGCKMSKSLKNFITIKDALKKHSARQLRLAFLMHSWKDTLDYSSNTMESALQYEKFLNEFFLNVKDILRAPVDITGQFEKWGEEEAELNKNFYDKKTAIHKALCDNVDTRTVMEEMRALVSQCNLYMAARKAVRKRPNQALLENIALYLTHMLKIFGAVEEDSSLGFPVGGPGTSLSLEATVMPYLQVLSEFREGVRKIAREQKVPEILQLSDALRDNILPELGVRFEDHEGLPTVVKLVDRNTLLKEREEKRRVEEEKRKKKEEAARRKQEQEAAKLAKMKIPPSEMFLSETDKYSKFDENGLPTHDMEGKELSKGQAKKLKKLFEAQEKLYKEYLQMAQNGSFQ
# Chain of UniProt P05141 (P05141 whole entry, looked up): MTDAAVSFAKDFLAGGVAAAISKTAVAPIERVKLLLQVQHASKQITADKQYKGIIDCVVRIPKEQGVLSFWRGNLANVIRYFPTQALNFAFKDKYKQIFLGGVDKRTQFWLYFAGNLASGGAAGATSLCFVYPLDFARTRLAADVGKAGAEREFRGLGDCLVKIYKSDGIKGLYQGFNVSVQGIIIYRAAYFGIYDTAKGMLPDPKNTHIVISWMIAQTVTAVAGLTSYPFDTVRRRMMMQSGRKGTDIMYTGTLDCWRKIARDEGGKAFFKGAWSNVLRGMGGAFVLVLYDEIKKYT
# Chain of UniProt P35613 (P35613 whole entry): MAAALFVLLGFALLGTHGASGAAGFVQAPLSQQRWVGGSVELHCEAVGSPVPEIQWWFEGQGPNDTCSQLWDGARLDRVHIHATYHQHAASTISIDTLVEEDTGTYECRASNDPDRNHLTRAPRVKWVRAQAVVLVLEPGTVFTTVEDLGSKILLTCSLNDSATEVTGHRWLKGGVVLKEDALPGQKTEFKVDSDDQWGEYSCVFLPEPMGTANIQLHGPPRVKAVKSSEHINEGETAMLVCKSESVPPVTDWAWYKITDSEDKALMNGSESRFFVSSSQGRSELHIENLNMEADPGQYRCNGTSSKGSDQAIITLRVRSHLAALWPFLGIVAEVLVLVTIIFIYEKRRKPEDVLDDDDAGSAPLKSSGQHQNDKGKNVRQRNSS
# Chain of UniProt P31943 (P31943 whole entry, looked up): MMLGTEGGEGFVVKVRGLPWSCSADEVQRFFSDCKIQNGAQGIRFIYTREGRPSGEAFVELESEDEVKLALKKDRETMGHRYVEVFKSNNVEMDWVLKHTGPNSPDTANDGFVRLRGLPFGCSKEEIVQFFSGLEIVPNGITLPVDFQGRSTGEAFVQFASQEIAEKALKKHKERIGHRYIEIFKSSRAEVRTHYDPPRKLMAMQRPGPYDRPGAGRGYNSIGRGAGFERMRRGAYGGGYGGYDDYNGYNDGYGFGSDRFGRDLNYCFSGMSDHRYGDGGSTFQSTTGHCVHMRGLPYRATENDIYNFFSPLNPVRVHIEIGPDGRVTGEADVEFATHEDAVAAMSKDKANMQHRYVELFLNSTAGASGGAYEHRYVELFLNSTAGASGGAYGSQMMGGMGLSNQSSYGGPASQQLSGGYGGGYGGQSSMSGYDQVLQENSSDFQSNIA
# Chain of UniProt P38117 (P38117 whole entry, looked up): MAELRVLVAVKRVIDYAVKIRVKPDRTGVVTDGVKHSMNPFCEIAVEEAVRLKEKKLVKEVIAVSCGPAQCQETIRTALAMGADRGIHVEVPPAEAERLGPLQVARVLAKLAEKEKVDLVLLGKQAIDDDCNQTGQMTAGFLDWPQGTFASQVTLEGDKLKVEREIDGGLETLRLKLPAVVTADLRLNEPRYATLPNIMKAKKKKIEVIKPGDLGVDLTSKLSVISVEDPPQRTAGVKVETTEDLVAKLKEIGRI
# Chain of UniProt P30153 (P30153 whole entry, looked up): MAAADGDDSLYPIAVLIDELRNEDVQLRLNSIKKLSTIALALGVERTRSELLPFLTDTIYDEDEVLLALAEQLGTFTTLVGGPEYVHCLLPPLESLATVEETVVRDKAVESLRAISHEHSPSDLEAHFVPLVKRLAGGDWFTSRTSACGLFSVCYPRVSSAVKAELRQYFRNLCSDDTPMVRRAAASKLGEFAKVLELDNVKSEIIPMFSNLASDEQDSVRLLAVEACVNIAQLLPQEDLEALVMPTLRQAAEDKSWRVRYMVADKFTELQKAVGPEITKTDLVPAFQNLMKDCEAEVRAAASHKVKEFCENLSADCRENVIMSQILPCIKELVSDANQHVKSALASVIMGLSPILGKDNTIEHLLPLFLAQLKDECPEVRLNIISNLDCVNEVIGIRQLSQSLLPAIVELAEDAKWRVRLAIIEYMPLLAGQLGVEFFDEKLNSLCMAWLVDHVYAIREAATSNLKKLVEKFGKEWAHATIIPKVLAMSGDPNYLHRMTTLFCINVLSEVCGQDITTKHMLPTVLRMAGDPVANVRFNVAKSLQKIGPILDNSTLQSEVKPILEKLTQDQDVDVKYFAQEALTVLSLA
# Chain of UniProt P50990 (P50990 whole entry, looked up): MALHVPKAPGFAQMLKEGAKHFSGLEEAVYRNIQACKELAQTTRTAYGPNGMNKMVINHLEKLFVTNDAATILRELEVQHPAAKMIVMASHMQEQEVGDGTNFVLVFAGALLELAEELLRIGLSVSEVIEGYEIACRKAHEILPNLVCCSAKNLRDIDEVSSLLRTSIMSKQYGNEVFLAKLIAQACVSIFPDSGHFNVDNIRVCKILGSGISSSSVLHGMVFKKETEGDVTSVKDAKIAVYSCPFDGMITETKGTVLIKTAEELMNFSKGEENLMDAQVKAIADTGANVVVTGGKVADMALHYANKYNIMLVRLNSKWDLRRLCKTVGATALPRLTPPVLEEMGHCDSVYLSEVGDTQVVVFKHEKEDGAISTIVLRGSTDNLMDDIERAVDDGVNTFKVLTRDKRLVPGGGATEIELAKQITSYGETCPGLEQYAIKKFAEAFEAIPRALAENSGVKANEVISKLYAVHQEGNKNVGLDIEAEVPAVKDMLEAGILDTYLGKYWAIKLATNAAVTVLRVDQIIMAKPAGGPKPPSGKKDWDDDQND
# Chain of UniProt P13995 (P13995 whole entry, looked up): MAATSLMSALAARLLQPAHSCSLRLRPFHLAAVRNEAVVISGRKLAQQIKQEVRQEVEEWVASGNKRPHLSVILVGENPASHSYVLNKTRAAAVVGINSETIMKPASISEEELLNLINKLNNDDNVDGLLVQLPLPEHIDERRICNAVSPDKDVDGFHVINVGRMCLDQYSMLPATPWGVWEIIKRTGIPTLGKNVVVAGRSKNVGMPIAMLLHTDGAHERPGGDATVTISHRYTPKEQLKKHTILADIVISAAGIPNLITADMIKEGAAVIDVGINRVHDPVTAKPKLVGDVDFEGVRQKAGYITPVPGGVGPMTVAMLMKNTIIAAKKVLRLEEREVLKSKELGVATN
# Chain of UniProt P29372 (P29372 whole entry, looked up): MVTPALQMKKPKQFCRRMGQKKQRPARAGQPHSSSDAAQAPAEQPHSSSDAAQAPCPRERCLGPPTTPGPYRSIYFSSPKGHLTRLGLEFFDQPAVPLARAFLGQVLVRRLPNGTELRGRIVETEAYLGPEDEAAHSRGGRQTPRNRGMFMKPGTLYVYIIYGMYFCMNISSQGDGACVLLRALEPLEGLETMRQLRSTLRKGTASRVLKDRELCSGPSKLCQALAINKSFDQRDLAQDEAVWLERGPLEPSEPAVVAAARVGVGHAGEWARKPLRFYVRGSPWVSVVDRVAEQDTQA
row,Target,log2 ratio of iodoacetamide-alkyne labeling
1,RRM1 C352 (UniProt P23921),0.357
2,NSF C11 (UniProt P46459),0.206
3,FH C333 (UniProt P07954),0.338
4,CCT8 C244 (UniProt P50990),0.242
5,RAP1GDS1 C85 (UniProt P52306),0.197
6,CAST C408 (UniProt P20810),1.01 (active)
7,HNRNPA1 C175 (UniProt P09651),-0.128
8,UniProt P49591_C438,0.0645
9,CASP3 C184 (UniProt P42574),0.259
10,IDH2 C154 (UniProt P48735),0.393
11,SEC24B C562 (UniProt O95487),0.735
12,UniProt P42677_C77,1.73 (active)
13,FECH C395 (UniProt P22830),0.372
14,SRI C194 (UniProt P30626),-0.125
15,RPL27A C144 (UniProt P46776),0.155
16,RANGAP1 C303 (UniProt P46060),0.47
17,PPP2R1A C154 (UniProt P30153),0.637
18,FASN C1548 (UniProt P49327),-0.00359
19,IMPDH2 C95 (UniProt P12268),-0.293
20,PLS3 C33 (UniProt P13797),1.04 (active)
21,MBD4 C268 (UniProt O95243),1.12 (active)
22,RNH1 C85 (UniProt P13489),0.0022
23,HSP90B1 C645 (UniProt P14625),-0.0466
24,GALK1 C170 (UniProt P51570),0.0992
25,ATIC C363 (UniProt P31939),0.3

row,Target,log2 ratio of iodoacetamide-alkyne labeling
1,CRKL C249 (UniProt P46109),1.61 (active)
2,MCM4 C162 (UniProt P33991),0.055
3,MBD3 C172 (UniProt O95983),0.114
4,UniProt P49459_C88,0.243
5,MAP1B C73 (UniProt P46821),0.173
6,DCK C9 (UniProt P27707),1.15 (active)
7,ADD1 C253 (UniProt P35611),0.101
8,PTPN2 C330 (UniProt P17706),0.608
9,CA2 C205 (UniProt P00918),-0.11
10,DNAJA1 C149 (UniProt P31689),0.14
11,HNRNPH1 C267 (UniProt P31943),0.211
12,TCEA1 C271 (UniProt P23193),-0.116
13,TTK C284 (UniProt P33981),0.53
14,SLC25A5 C160 (UniProt P05141),0.177
15,POLD1 C837 (UniProt P28340),1.16 (active)
16,NF1 C383 (UniProt P21359),0.376
17,CCT6A C282 (UniProt P40227),0.13
18,GMPS C137 (UniProt P49915),0.217
19,MTHFD1 C691 (UniProt P11586),0.242
20,RPL4 C208 (UniProt P36578),0.273
21,MPG C56 (UniProt P29372),1.66 (active)
22,EEF2 C812 (UniProt P13639),0.148
23,MTHFD2 C145 (UniProt P13995),0.057
24,CAST C413 (UniProt P20810),0.756
25,MCM3 C319 (UniProt P25205),-0.032

row,Target,log2 ratio of iodoacetamide-alkyne labeling
1,U2AF1L5 C67 (UniProt P0DN76),0.366
2,POLR1A C613 (UniProt O95602),0.472
3,ACAA2 C128 (UniProt P42765),1.22 (active)
4,ETFB C42 (UniProt P38117),0.207
5,IGF2R C2232 (UniProt P11717),1.08 (active)
6,UniProt P26639_C107,0.12
7,CARS C27 (UniProt P49589),0.454
8,MCM5 C219 (UniProt P33992),1.34 (active)
9,PARP1 C128 (UniProt P09874),0.229
10,SFPQ C297 (UniProt P23246),-0.122
11,CCT3 C475 (UniProt P49368),0.185
12,PHKA1 C1082 (UniProt P46020),0.236
13,RPS17 C35 (UniProt P08708),-0.00485
14,GALK1 C351 (UniProt P51570),0.243
15,ENO1 C357 (UniProt P06733),-0.0848
16,GYS1 C699 (UniProt P13807),0.526
17,ADSL C27 (UniProt P30566),0.0306
18,BSG C242 (UniProt P35613),0.215
19,APC C1387 (UniProt P25054),0.256
20,LDHB C294 (UniProt P07195),-0.0731
21,PML C338 (UniProt P29590),0.413
22,CAPN2 C301 (UniProt P17655),2.17 (active)
23,UniProt P49753_C401,0.0763
24,PFKL C170 (UniProt P17858),0.343
